The source of these data is PubChem BioAssay (NCI).

This is part of a sample that, as a whole, favours compounds with a hit. Of some 83,000 tested, about 20% had one in any assay.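 Activity criterion: percent growth below 10, measured after cells in 96-well plates were exposed to a single compound concentration for 48 hours.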 The source made the active and inactive calls.

The test deals with HL-60(TB) leukemia. Kind of test: NCI-60 one-dose screen, 48 h (100 = growth as untreated, 0 = no growth, -100 = all killed). Particulars: 10 µM unless noted.
`COc1ccccc1S(=O)(=O)Nc1ccc2c3c(cc(-c4ccoc4)nc13)C(=O)N2C`: the growth is 8.91% (active).

As to `COC(=O)C1CCCN1C(=O)[C@@H]1CCCN1C(=O)[C@H](Cc1c[nH]c2ccccc12)NC(=S)Nc1cc(C(F)(F)F)cc(C(F)(F)F)c1` (some centres undefined), the growth was -43.8% (active).

With `Nc1c(-c2nc3ccc(Br)cc3c(=O)[nH]2)nnn1-c1ccccc1`, the growth was 103% (inactive).

Turning to `COc1ccc2c(c1)c(-c1noc(C(=O)c3cn(C)c4ncc(Br)cc34)n1)cn2C`, the growth was 98.2% (inactive).

`COc1cc(CSc2nc3ccc(C)cc3c(=O)n2Cc2ccccc2)cc(OC)c1OC`: the growth was 17% (inactive).

Consider `Cc1nc2sc(C(=O)Nc3cccc(Cl)c3C)c(N)c2cc1C(=O)/C=C/c1ccccc1`, for which the growth is 2.75% (active).

Take `O=C(CNC(=O)c1cccc2ccccc12)Nc1ccccc1Cc1ccccc1`: the growth is -15.9% [5 µM] (active).

For the compound `COc1cc2c(Oc3ccc4[nH]c(C)cc4c3F)ncnc2cc1OCCCN1CCCC1`, the growth is 102% (inactive).

Regarding `COc1ccc(C(=O)COc2ccc(/C=C3\COc4ccc(OC)cc4C3=O)cc2)cc1`, the growth was 59.4% (inactive).

As to `CN1CCN(c2ccc3nc(-c4ccc5nc(-c6ccc(O)cc6)[nH]c5c4)[nH]c3c2)CC1`, the growth was 40.9% (inactive).

For the compound `CCN(CC)C(=S)SSC(=S)N(CC)CC`, the growth was 73.7% (inactive).

On to `Cc1nn(-c2ccc(Cl)cc2)c(=O)n1CCN1CCOCC1`, for which the growth was 105% (inactive).

Take `C=C1C(=O)O[C@H]2[C@H]1CC/C(Cn1cc(-c3ccsc3)nn1)=C\CC[C@@]1(C)O[C@@H]21`: the growth is -23.5% (active).

Turning to `CCCCCCCCCCCCCC[n+]1cccc(C(N)=O)c1`, the growth is -55.9% (active).
